This note sets out measurements from PubChem BioAssay (Tox21).

Active and inactive are the calls of the source. Calls follow the shape of the dose curve; as a rule, active = well fitted curve in the direction sought with a large enough effect in the repeat runs; inconclusive = weak or mixed curves; inactive = flat fitted curve, though single readings scatter.

A short description of experiment [1]: qHTS assay to test for compound auto fluorescence at 535 nm (green) in HEK293 cells (AID 720680). Background: qHTS replaces the single test concentration by a dilution series.
Experiment [2] is described as follows: qHTS assay to test for compound auto fluorescence at 460 nm (blue) in HEK293 cell free culture (AID 720681). Also: potency is read from the fitted curve at half-maximal effect. Summed up: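 Test compounds were pinned into cell-free culture medium (DMEM with 10% FBS) and fluorescence was read directly at Ex/Em 405/460 nm. Signals were expressed as fluorescence equivalents of triamterene, with DMSO vehicle as control.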
Experiment [3] in a line: qHTS assay to test for compound auto fluorescence at 535 nm (green) in HEK293 cell free culture (AID 720682). The essentials:
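Each library compound, or DMSO control, is added by pintool to medium alone, comprising DMEM and 10% FBS. Emission at 535 nm following 485 nm excitation is quantified against fluorescein.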

Experiment [4] can be described thus: qHTS assay to test for compound auto fluorescence at 590 nm (red) in HEK293 cell free culture (AID 720683). The essentials: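 Tox21 10K library compounds were pinned into cell-free DMEM with 10% FBS and fluorescence was read at excitation 540 nm. Activity is expressed as Rose Bengal sodium equivalency.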
Experiment [5] can be described thus: qHTS assay to test for compound auto fluorescence at 590 nm (red) in HepG2 cell free culture (AID 720684). The essentials: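 Ex 540 / Em 590 nm read of compound in cell-free MEM (10% FBS). Rose Bengal sodium reference.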
The nature of experiment [6]: qHTS assay to test for compound auto fluorescence at 460 nm (blue) in HepG2 cell free culture (AID 720685). Also: potency is read from the fitted curve at half-maximal effect. The essentials:
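Cell-free plates of MEM plus 10% FBS received 23 nL compound or DMSO vehicle; blue-channel (405/460 nm) intensity scored against triamterene as reference fluorophore.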

Experiment [7] is described as follows: qHTS assay to test for compound auto fluorescence at 535 nm (green) in HepG2 cell free culture (AID 720686).
Experiment [8] is described as follows: qHTS assay to test for compound auto fluorescence at 460 nm (blue) in HepG2 cells (AID 720687). Also: potency is read from the fitted curve at half-maximal effect. Summed up: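 Cells (2,000/well in MEM with 10% FBS) attached overnight at 37 C, then were exposed to compound or DMSO for 1 hr at 37 C, 5% CO2. Fluorescence read at Ex/Em 405/460 nm, expressed as triamterene-equivalent signal.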
Tags tell the direction and shape of the fitted curve or compound fluorescence and quenching.

As to `NCC1CCC(C(=O)O)CC1` (stereo not drawn), the compound was classed as inactive in experiment [1], in experiment [3], in experiment [4] and in experiment [5]. Moreover, the Potency entry in experiment [2], in experiment [6], in experiment [7] and in experiment [8] was “inactive” throughout.
`CC(C)OC(=O)Nc1ccc2nc(-c3cscn3)[nH]c2c1`: the call in experiment [1], in experiment [3], in experiment [4] and in experiment [5] was inactive. For the same compound, the Potency entry in experiment [2], in experiment [6] and in experiment [7] was “inactive” in each case.
On to `CC(C)(C)C(=O)OCC(=O)[C@H]1CC[C@H]2[C@@H]3CCC4=CC(=O)CC[C@]4(C)[C@H]3CC[C@]12C`, for which the outcome in experiment [1], in experiment [3], in experiment [4] and in experiment [5] was inactive. Moreover, the Potency entry in experiment [2], in experiment [6], in experiment [7] and in experiment [8] was “inactive” each time.
On to `CCCCCCCCCC(=O)NO`, for which the outcome in experiment [1], in experiment [3], in experiment [4] and in experiment [5] was inactive. For the same compound, the Potency entry in experiment [2], in experiment [6], in experiment [7] and in experiment [8] was “inactive” each time.
With `CC(=O)N[C@@H](C=O)[C@H](O)[C@H](O)[C@@H](O)CO`, the outcome in experiment [1], in experiment [3], in experiment [4] and in experiment [5] was inactive. Further, the Potency result in experiment [2], in experiment [6], in experiment [7] and in experiment [8] was “inactive” each time.
Take `O=C(O)Cc1nn(Cc2ccc(Br)cc2F)c(=O)c2ccccc12`: the compound was classed as inactive in experiment [1], in experiment [3], in experiment [4] and in experiment [5]. In addition, the Potency result in experiment [2], in experiment [6] and in experiment [7] was “inactive” throughout.
Turning to `NCC[C@H](O)C(=O)N[C@@H]1C[C@H](N)[C@@H](O[C@H]2O[C@H](CN)CC[C@H]2N)[C@H](O)[C@H]1O[C@H]1O[C@H](CO)[C@@H](O)[C@H](N)[C@H]1O`, the outcome in experiment [1], in experiment [3], in experiment [4] and in experiment [5] was inactive. Moreover, the Potency entry in experiment [2], in experiment [6], in experiment [7] and in experiment [8] was “inactive” throughout.
For the compound `O=C1c2ccccc2-c2n[nH]c3cccc1c23`, the result in experiment [1], in experiment [3], in experiment [4] and in experiment [5] was inactive. In addition, the Potency is 14.1 µM (active) in experiment [2], 12.6 µM [fluorescent] (active) in experiment [6] and 14.1 µM [fluorescent] (active) in experiment [8]. Also, the Potency result in experiment [7] is “inactive”.
Regarding `CCCCCCCCCC[N+](C)(CCCCCCCCCC)CCC[Si](OC)(OC)OC`, the outcome in experiment [1], in experiment [3], in experiment [4] and in experiment [5] was inactive. The Potency entry in experiment [2], in experiment [6], in experiment [7] and in experiment [8] was “inactive” in each case.
On to `CC(C)C[C@@H](NC(=O)[C@@H](O)[C@H](N)Cc1ccccc1)C(=O)O`, for which the outcome in experiment [1], in experiment [3], in experiment [4] and in experiment [5] was inactive. Also, the Potency entry in experiment [2], in experiment [6] and in experiment [7] was “inactive” throughout.
With `COc1cc(NS(C)(=O)=O)ccc1Nc1c2ccccc2nc2ccccc12`, the outcome in experiment [1], in experiment [3], in experiment [4] and in experiment [5] was inactive. Besides, the Potency is 12.6 µM (active) in experiment [2], 12.6 µM [fluorescent] (active) in experiment [6] and 12.6 µM [fluorescent] (active) in experiment [8]. In addition, in experiment [7], the Potency result is “inactive”.
On to `C[S+](CC[C@H](N)C(=O)O)C[C@H]1O[C@@H](n2cnc3c(N)ncnc32)[C@H](O)[C@@H]1O` (stereo partly drawn), for which the compound was called inactive in experiment [1], in experiment [3], in experiment [4] and in experiment [5]. The Potency entry in experiment [2], in experiment [6], in experiment [7] and in experiment [8] was “inactive” throughout.
On to `FC(F)(F)C(F)(F)C(F)(F)C(F)(F)C(F)(F)F`, for which the compound was called inactive in experiment [1], in experiment [3], in experiment [4] and in experiment [5]. Besides, the Potency entry in experiment [2], in experiment [6], in experiment [7] and in experiment [8] was “inactive” each time.
For `CC[C@@]1([C@@H]2O[C@@H]([C@H]3O[C@@](O)(CO)[C@H](C)C[C@@H]3C)C[C@@H]2C)CC[C@H]([C@]2(C)CC[C@]3(C[C@H](O)[C@@H](C)[C@@H]([C@@H](C)[C@@H](OC)[C@H](C)C(=O)O)O3)O2)O1` (stereo in doubt), the call in experiment [1], in experiment [3], in experiment [4] and in experiment [5] was inactive. The Potency entry in experiment [2], in experiment [6], in experiment [7] and in experiment [8] was “inactive” in each case.
Take `Cc1cnc(C(=O)O)c[n+]1[O-]`: the compound was called inactive in experiment [1], in experiment [3], in experiment [4] and in experiment [5]. Also, the Potency entry in experiment [2], in experiment [6], in experiment [7] and in experiment [8] was “inactive” each time.
For `CN(C)CCOc1ccc(/C(=C(/CCCl)c2ccccc2)c2ccccc2)cc1`, the compound was classed as inactive in experiment [1], in experiment [3], in experiment [4] and in experiment [5]. The Potency entry in experiment [2], in experiment [6], in experiment [7] and in experiment [8] was “inactive” in each case.
Turning to `CCCCCCCC/C=C\CCCCCCCC(=O)N(CCO)CCO`, the compound was classed as inactive in experiment [1], in experiment [3], in experiment [4] and in experiment [5]. Moreover, the Potency entry in experiment [2], in experiment [6], in experiment [7] and in experiment [8] was “inactive” each time.
Consider `CC(C)(COP(=O)(O)OP(=O)(O)OC[C@H]1O[C@@H](n2cnc3c(N)ncnc32)[C@H](O)[C@@H]1OP(=O)(O)O)C(O)C(=O)NCCC(=O)NCCS` (stereo partly drawn), for which the result in experiment [1], in experiment [3], in experiment [4] and in experiment [5] was inactive. Besides, the Potency result in experiment [2], in experiment [6], in experiment [7] and in experiment [8] was “inactive” throughout.
On to `CO[C@H]1C[C@@H]2CC[C@@H](C)[C@@](O)(O2)C(=O)C(=O)N2CCCC[C@H]2C(=O)O[C@H]([C@H](C)C[C@@H]2CC[C@@H](O)[C@H](OC)C2)CC(=O)[C@H](C)C=C(C)[C@@H](O)[C@@H](OC)C(=O)[C@H](C)C[C@H](C)/C=C/C=CC=C1C`, for which the compound was classed as inactive in experiment [1], in experiment [3], in experiment [4] and in experiment [5]. Also, the Potency result in experiment [2], in experiment [6], in experiment [7] and in experiment [8] was “inactive” each time.
`NC(=O)CC[C@@H]1NC(=O)[C@H](Cc2ccccc2)NC(=O)[C@H](Cc2ccc(O)cc2)NC(=O)[C@@H](N)CSSC[C@@H](C(=O)N2CCC[C@H]2C(=O)N[C@@H](CCCN=C(N)N)C(=O)NCC(N)=O)NC(=O)[C@H](CC(N)=O)NC1=O`: the compound was classed as inactive in experiment [1], in experiment [3], in experiment [4] and in experiment [5]. Besides, the Potency result in experiment [2], in experiment [6], in experiment [7] and in experiment [8] was “inactive” in each case.
With `NC(=S)NS(=O)(=O)c1ccc(N)cc1`, the result in experiment [1], in experiment [3], in experiment [4] and in experiment [5] was inactive. Besides, the Potency result in experiment [2], in experiment [6], in experiment [7] and in experiment [8] was “inactive” each time.
Consider `CC(=NCc1ccccc1)c1ccccc1O`, for which the result in experiment [1], in experiment [3], in experiment [4] and in experiment [5] was inactive. The Potency entry in experiment [2], in experiment [6], in experiment [7] and in experiment [8] was “inactive” each time.
